Screening results from PubChem.
The list is not random: actives were taken first. Their share in the collection is about 20%.
Pf growth 48h – P. falciparum growth inhibition at 48 hours (one generation); P. falciparum luciferase growth in erythrocytes, 48 h; Potency, µM (series often up to 28.7 µM), inactives show top-dose activity change, negative = inhibition, most hits filed as inhibitors; hit rate 5.9% among 310,000; further: potency means the concentration at half of the fitted maximal effect; on the % scale 0 is the no-effect control and ±100 the full control effect
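Compounds are pin-transferred into medium, infected erythrocytes (2% hematocrit, 0.1% parasitemia final) are added, and plates sit one parasite generation at 37 C in 5% CO2. Detection reagent is then added and luminescence measured.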
CHX counter – counter-screen hit for Shiga toxin inhibitors, cycloheximide. cell reporter, cycloheximide protein synthesis inhibition counterscreen. max response, %. hit rate 12% among 300,000; in the data active means max response mostly above about 13%, no sharp cut-off; inactive means mostly below about 14%; further: read at 38.3 µM for the half of the compounds with a filed dose; 0% is about no effect
Pf growth 96h – P. falciparum growth inhibition at 96 hour, primary screen for plastid delayed-death inhibitors | P. falciparum luciferase reporter growth, 96 h | Potency, µM (titrated, usually from 28.7 µM), without a hit: top-dose activity change, negative = inhibition, hits mostly inhibitors | hit rate 6.9% among 320,000 | AID 504834; further: potency means the concentration at half of the fitted maximal effect; on the % scale 0 is the no-effect control and ±100 the full control effect
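Compounds incubated with erythrocytes infected by luciferase-expressing P. falciparum (2% hematocrit, 0.05% parasitemia final) for 96 hours, 37 C in 5% CO2. Growth inhibition scored as decreased luciferase luminescence.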
Shiga inhibitor – inhibitors of Shiga toxin in Vero cells; inhibition, % at 38.7 µM; hit rate 9.2% among 290,000; Vero cells, Shiga toxin protein synthesis inhibition reporter; in the data active means inhibition mostly above about 28%, no sharp cut-off; inactive means mostly below about 43%; further: 0% is about no effect
HCMV inh – blocks human cytomegalovirus replication; hit rate 4.5% among 410,000; HFF cells, HCMV-luciferase reporter, 72 h; hits give low values; AID 1259415; activity change, negative = inhibition, % at 57.5 µM; in the data active means activity change below about -60%; inconclusive means no clear call, values can overlap the other calls; inactive means above about -39%; further: on the % scale 0 is the no-effect control and ±100 the full control effect
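Inhibition of viral replication was scored as loss of reporter luminescence in HFFs infected with HCMV-luciferase (MOI 1 PFU/cell) for 72 h; compounds tested at 2 doses, normalized to buffer and Salinomycin controls.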
* marks the source's active call; other numbers are inactive results; ? = inconclusive; nt = not tested or not shown. Unless noted, the call rests on the fitted dose curve; in most records, active means well fitted inhibition curve with a large enough effect; inconclusive means small, poorly fitted or top-dose-only effect, or another doubt; inactive means no such curve, though single readings can be large or run the other way.

SMILES | Pf growth 48h | CHX counter | Pf growth 96h | Shiga inhibitor | HCMV inh
COCC1CN(CCc2ccc(F)cc2)S(=O)(=O)c2c(OCCN3C(=O)[C@@H]4[C@H](C3=O)[C@@H]3C=C[C@H]4C3)cccc2O1 (some centres undefined) | nt | nt | nt | nt | 3
NC(Cc1ccc(C(F)(F)F)cc1)c1csc(Nc2ccc(C(=O)c3ccccc3)cc2)n1 (centres undefined) | nt | nt | nt | nt | -63*
CCCCCC(=O)N1C[C@H](n2cc(-c3ccc(F)cc3)nn2)[C@@H](O)C[C@@H]1c1ccc(OC)cc1 | nt | nt | nt | nt | -8
c1cncc(CSc2nnc3ccc(-c4cccs4)nn23)c1 | ? | 2 | ? | -10 | ?
CCOc1ccc(NC(=O)CN(C)C(=O)C2CC2C)cc1OCC (centres undefined) | 13% | nt | 13% | nt | -30
CC1(C)c2[nH]c3ccccc3c2C[C@H]2C(=O)N(CCCCCO)CC(=O)N21 | ? | -2 | -13% | -2 | 48
CC(Sc1ncn[nH]1)C(=O)NCc1ccccc1 (centres undefined) | 123% | -2 | -1% | 15 | -99*
COc1ccc(NC(=O)CCN2CCN(S(=O)(=O)c3ccc(Cl)cc3)CC2)cc1 | ? | 0 | nt | -3 | -38
Cc1nn(Cc2ccc(Cl)cc2)c(C)c1NC(=O)CSc1nc2c(c(C(F)(F)F)n1)CCc1ccccc1-2 | ? | -2 | 4.7µM* | -10 | -30
CCN(CC)CCN(C(=O)/C=C/c1cccs1)c1nc2ccc(OC)cc2s1 | nt | nt | nt | nt | 4
CCOC(=O)c1cccc(NC(=O)c2ccco2)c1 | 55% | 41* | nt | 28* | 17
COc1ccc(CNc2cc([N+](=O)[O-])ccc2OC)cc1 | 4% | 0 | 20% | -9 | -74*
COc1ccc(-n2nc(C#N)c(Cl)cc2=O)cc1 | 360% | -5 | 55% | -15 | -101*
CC(C)(C)C(=O)/C(=C/c1cccc([N+](=O)[O-])c1)n1cncn1 | ? | -9 | 7.4µM* | -22 | -101*
COCCOCCOCCC(=O)NC1CC2CCC1(C)C2(C)C (centres undefined) | 6% | 0 | nt | -10 | 1
Cc1cc(=O)oc(C)c1C(=O)OCC(=O)c1ccc(Br)cc1 | -20% | 24* | ? | 70* | -17
Cc1ncoc1C(=O)N1CCc2c([nH]c3ccccc23)C1c1ccccc1F (centres undefined) | ? | 1 | -48% | 2 | 49
CCC(NC(=O)Cc1c(C)c2cc3c(cc2oc1=O)OC(C)(C)CC3)C(=O)O (centres undefined) | 167% | 21* | 267% | 23 | 109
Cc1cc(NC(=O)c2ccc3c(c2)C(=O)N(CCC(C)C)C3=O)no1 | 11% | 1 | 9% | -5 | -14
COC(=O)CSc1nnc(-c2cnccn2)n1C | -15% | -6 | nt | 2 | 17
CC(=O)N1N=C(c2c(O)n(C)c(=O)n(C)c2=O)CC1c1ccccc1 (centres undefined) | 3.7µM* | -3 | 2.6µM* | -2 | -1
COc1cccc(NC(=O)N2CC(=O)N3[C@@H](CO)[C@@H](c4ccc(Br)cc4)[C@@H]3C2)c1 | nt | nt | nt | nt | -10
CC1CCN(c2nnc(-c3cccs3)c3ccccc23)CC1 | -1% | 16* | ? | 60 | -66*
CCCc1c(-c2ccccc2Br)ncn1Cc1ccccc1OC | nt | nt | nt | nt | -73*
CCOc1ccc(NC(=O)CSc2nc3c([nH]c4ccccc43)c(=O)n2-c2cc(C)cc(C)c2)cc1 | nt | nt | nt | nt | 19
SMILES | Pf growth 48h | CHX counter | Pf growth 96h | Shiga inhibitor | HCMV inh
CC(C)c1csc(CN2CCN(CCc3ccccc3)C(CCO)C2)n1 (centres undefined) | ? | -4 | 1.7µM* | -25 | -38
Cc1cccc(-c2noc(-c3cccnc3NCc3ccc(Cl)cc3)n2)c1 | nt | nt | nt | nt | 29
Cc1ccc(C)c(N2CCN(C3=C(c4ccccc4)C(=O)c4ccccc43)CC2)c1 | nt | nt | nt | nt | 19
O=C(N/N=C/c1ccncc1)c1ccc2c(c1)OCO2 | 109% | 24* | ? | 76* | 24
CC(C)Nc1ncnc2c1ncn2[C@H]1CN(Cc2cccs2)C[C@@H](CO)O1 | nt | nt | nt | nt | -30
O=C(N/N=C/c1cccc2ccccc12)c1n[nH]c2c1CCCC2 | -26% | 7 | 5% | 23 | -16
COc1cc(C(=O)Nc2cccc(NC(=O)c3ccccc3)c2)cc(OC)c1OC | ? | 1 | ? | 25 | 15
COc1ccc2[nH]c(C)c(CCNC(=S)Nc3cc(C)ccc3C)c2c1 | -4% | -4 | -34% | -9 | -61*
COc1ccccc1-n1cc(C(=O)NCC(=O)N2CCN(c3ccccn3)CC2)c2ccccc2c1=O | 46% | 16* | 33% | 14 | -6
Cc1ccc(S(=O)(=O)N(C)C)cc1NC(=O)C1CCCCC1 | -15% | -1 | -5% | 15 | 37
COc1ccc(C(=O)Nc2c(N)nc(SCC(=O)NCC3CCCO3)[nH]c2=O)cc1OC (centres undefined) | -13% | -2 | 8% | -8 | 3
O=C(Nc1nc2ccccc2[nH]1)c1cc(F)cc(F)c1 | -33% | 67* | -5% | 67* | 10
COc1ccc(N2CCN(C(=O)COC(=O)c3oc4ccc(OC)cc4c3C)CC2)cc1 | ? | nt | 11% | nt | -7
Cc1cc2occ(CC(=O)OCC(=O)Nc3sc4c(c3C#N)CCC(C)C4)c2cc1C (centres undefined) | 41% | 8 | 43% | 28 | 29
CCOc1ccc(NC(=O)Cn2ncc3c2-c2cc(C)ccc2OC3)cc1 | nt | nt | nt | nt | -10
CCCc1c(-c2ccccc2)ncn1Cc1ccccc1OC | nt | nt | nt | nt | -17
COCCn1c(=O)[nH]c2cc(C(=O)NCc3ccccc3)ccc2c1=O | nt | 1 | 1.5µM* | -5 | 2
Cc1c(-c2ccccc2)[n+](=O)c(-c2ccco2)c(C)n1[O-] | 2% | -2 | 5.2µM* | 47 | 51
COc1ccc(CCCC(=O)N/N=C/c2ccccc2OC)cc1 | ? | 12 | ? | 2 | 47
Cc1nnc(SCC(=O)N/N=C/c2ccc(-c3ccc(C)c(Cl)c3)o2)s1 | 17% | 17* | ? | 40 | -65*
O=c1[nH]c2ccccc2nc1-c1nnnn1Cc1ccccc1 | nt | nt | nt | nt | 0
CC(C)NC(=O)c1cnc(N2CCN(c3ccccn3)CC2)c2ccccc12 | ? | 3 | ? | -28 | -2
COc1ccc(C2=NN(c3nc(-c4ccccc4)c(CC(=O)O)s3)C(c3ccco3)C2)cc1 (centres undefined) | -9% | 18* | ? | 48* | 31
CCN(CC)S(=O)(=O)c1ccc(N2CCN(C)CC2)c(NC(=O)Nc2ccc(C)cc2)c1 | 9.3µM* | 17* | ? | 2 | 19
Cc1[nH]c2ccccc2c(=O)c1C(=O)/C=C/c1ccccc1 | ? | -2 | ? | -25 | -97*
CCCSc1ncnc2c1c(-c1ccccc1)cn2-c1ccccc1OC | nt | nt | nt | nt | -5
CCn1nc(C(=O)Nc2ccc3c(c2)OCCO3)c2ccccc2c1=O | nt | nt | nt | nt | 32
O=C1[C@@H]2Cc3c([nH]c4ccccc34)C(c3ccccc3)N2C(=O)CN1CCO (some centres undefined) | 5% | -3 | -2% | -5 | -39
